Potency, activity change, negative = inhibition and activity, negative = inhibition data for 14 compounds are collected here from PubChem BioAssay (NCATS).

In experiment [1] the target is Lysosomal acid glucosylceramidase (Homo sapiens) (UniProt P04062). Nature of the experiment: Glucocerebrosidase-p2 (AID 348; in the data active = potency below about 10 µM; note: potency is the fitted concentration of half-maximal effect). As to conditions: purified GBA, blue fluorogenic substrate, 40 min. An outline of the steps: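 Normal human glucocerebrosidase (0.2 nM) with blue fluorogenic substrate (80 uM final) in citrate/phosphate pH 5.9 with 10mM sodium taurocholate, 0.01% tween-20; 40 min RT, NaOH/glycine stop; fluorescence Ex 365/Em 440; AC50 from a titration from 0.6 nM upwards.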
Sequence of Lysosomal acid glucosylceramidase (Homo sapiens) (P04062 whole entry, looked up): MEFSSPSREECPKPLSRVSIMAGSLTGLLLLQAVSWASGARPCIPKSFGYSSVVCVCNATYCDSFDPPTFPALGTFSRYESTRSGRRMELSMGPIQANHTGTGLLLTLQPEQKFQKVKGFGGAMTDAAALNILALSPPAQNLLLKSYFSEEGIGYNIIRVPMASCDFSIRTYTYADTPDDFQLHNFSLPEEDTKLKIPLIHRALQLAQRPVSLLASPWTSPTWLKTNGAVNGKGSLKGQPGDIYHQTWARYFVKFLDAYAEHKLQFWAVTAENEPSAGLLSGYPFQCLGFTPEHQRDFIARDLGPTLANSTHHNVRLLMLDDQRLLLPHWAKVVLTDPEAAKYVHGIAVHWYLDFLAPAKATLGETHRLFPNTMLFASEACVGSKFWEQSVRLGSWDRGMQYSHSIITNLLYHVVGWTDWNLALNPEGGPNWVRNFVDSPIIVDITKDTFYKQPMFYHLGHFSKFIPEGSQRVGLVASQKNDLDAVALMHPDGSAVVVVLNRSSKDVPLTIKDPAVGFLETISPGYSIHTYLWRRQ

Experiment [2] is described as follows: AP1 Signaling Pathway (AID 357).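 Note: ME-180 reporter cells stimulated with EGF at its EC50 level; % is set by controls: 0 for no effect and ±100 for the full control effect.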 As to conditions: ME-180 AP-1-bla reporter, EGF-induced, beta-lactamase ratio, 5 h; at 7.69 µM (top of the series) unless noted. The method in brief: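 AP-1-bla ME-180 cells, Opti-MEM + 0.5% dialyzed FBS, plated overnight 37 °C. Cpd titration + EC50 EGF, 5 h 37 °C. CCF4 2.5 h RT; ex 405, em 460/530 ratio → %activity, AC50.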

The target in experiment [3] is Cytochrome P450 1A2 (Homo sapiens) (UniProt P05177). Put plainly: p450-cyp1a2 (AID 410; calls by dose curve; note: potency is the fitted concentration of half-maximal effect;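 for activity change, negative = inhibition: -100% = full effect of reference inhibitor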). As to conditions: recombinant CYP1A2, luciferin-ME demethylation, luminescence; series mostly up to 11.4 µM. The method in brief:
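Read-out is luminescence from luciferin produced by CYP1A2 demethylation of Luciferin-ME (100uM, at Km). Detection reagent stopped the 60 min NADPH-dependent reaction; signals were normalized to 57 uM furafylline.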

Experiment [4] is described as follows: Stat Signaling Pathway (AID 446).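 Note: ME-180 cervical cancer cells given 40 pM IL-6 alongside compound; SIE-controlled beta-lactamase reporter measured as 460/530 nm FRET emission ratio; % is set by controls: 0 for no effect and ±100 for the full control effect.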 Particulars: ME-180 (cervical carcinoma) SIE beta-lactamase reporter, IL-6 stimulated, 5 h; at 7.69 µM (top of the series) unless noted. The method in brief: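 Emission at 460 and 530 nm (excitation 405 nm) reports SIE-controlled beta-lactamase in ME-180 cells. Cells received compound with 40 pM IL-6 for 5 hrs at 37 C; data scaled between 300 pM IL-6 and 125 nM JAK-inhibitor controls.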

In experiment [5] the target is Glucocorticoid receptor (Homo sapiens) (UniProt P04150). Nature of the experiment: GR-GFP Redistribution (AID 450;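 active = compounds whose dose series gives a full or clear partial fitted curve of increased nuclear translocation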; note: potency is the fitted concentration of half-maximal effect). Particulars: U2OS GR-GFP nuclear translocation, laser cytometry, 2 h.
Sequence of Glucocorticoid receptor (Homo sapiens) (P04150 whole entry, looked up): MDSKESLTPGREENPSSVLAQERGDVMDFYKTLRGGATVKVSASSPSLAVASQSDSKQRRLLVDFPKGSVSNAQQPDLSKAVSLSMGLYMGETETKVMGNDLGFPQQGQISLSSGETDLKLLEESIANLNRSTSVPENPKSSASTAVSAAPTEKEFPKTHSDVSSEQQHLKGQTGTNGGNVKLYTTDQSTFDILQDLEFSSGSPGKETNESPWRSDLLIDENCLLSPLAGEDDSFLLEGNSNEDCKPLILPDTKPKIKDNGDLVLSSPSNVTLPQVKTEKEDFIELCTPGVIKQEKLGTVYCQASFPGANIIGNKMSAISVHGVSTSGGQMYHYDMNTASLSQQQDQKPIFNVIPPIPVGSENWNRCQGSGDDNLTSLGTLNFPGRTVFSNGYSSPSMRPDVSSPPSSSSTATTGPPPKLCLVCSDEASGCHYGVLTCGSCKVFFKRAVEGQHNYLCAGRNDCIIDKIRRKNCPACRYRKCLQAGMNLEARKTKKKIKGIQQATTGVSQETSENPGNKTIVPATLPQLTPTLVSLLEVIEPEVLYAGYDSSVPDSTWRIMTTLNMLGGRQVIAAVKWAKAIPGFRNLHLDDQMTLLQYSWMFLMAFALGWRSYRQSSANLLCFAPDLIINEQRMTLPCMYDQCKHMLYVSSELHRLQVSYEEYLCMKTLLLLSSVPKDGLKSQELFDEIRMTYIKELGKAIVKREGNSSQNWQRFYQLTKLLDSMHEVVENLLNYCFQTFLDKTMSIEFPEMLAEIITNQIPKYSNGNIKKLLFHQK
Experiment [6] shares this target. Put plainly: GR-EFC Redistribution (AID 451; calls by dose curve; note: potency is the fitted concentration of half-maximal effect). As to conditions: CHO-K1 GR-EFC translocation, beta-gal luminescence, 2 h. An outline of the steps:
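CHO-K1 cells stably expressing nuclear-localized β-gal enzyme acceptor and GR fused C-terminally to the enzyme donor fragment; ligand-driven nuclear translocation restores β-gal by complementation. Compounds titrated up to 46 uM final, 2 h at 37 °C; luminescence read.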

The target of experiment [7] is Mitogen-activated protein kinase 10 (Mus musculus) (UniProt Q61831). Put plainly: JNK3 AlphaScreen Assay (AID 530).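 Note: kinase came from lysate of stimulated human HepG2 cells; signal reports phosphorylation of biotinylated GST-cJun 1-79 at Ser73 with 10 µM ATP; % is set by controls: 0 for no effect and ±100 for the full control effect.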 Particulars: JNK3 lysate, c-Jun phosphorylation; series mostly up to 11.4 µM. The method in brief:
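Biotinylated GST-cJun(1-79) served as substrate for JNK3 in HepG2 lysates stimulated with IL-1beta and TNF-alpha. ATP was 10 uM final, pH 7.6. Ser73 phosphorylation was quantified by AlphaScreen (680 nm excitation).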

The target of experiment [8] is 3',5'-cyclic-AMP phosphodiesterase 4B (Homo sapiens) (UniProt Q07343). Nature of the experiment: qHTS Assay for Inhibitors of PDE-IV (AID 607; active = well fitted activation curve with a large enough effect in the main read-out, with a control signal flat, not every such curve was filed as active; note: % of control where 0% means no effect). Particulars: HEK293 ACTOne CNG channel cells, membrane potential fluorescence; series mostly up to 22.9 µM. An outline of the steps: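 The readout is membrane depolarisation from a cAMP-sensing CNG channel, detected with a potential dye at ex 535/em 590. Cells were HEK293-derived (endogenous PDE-IV) at 1000 cells/well, titrated up to 22.9 uM final.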
Sequence of 3',5'-cyclic-AMP phosphodiesterase 4B (Homo sapiens) (Q07343 whole entry, looked up): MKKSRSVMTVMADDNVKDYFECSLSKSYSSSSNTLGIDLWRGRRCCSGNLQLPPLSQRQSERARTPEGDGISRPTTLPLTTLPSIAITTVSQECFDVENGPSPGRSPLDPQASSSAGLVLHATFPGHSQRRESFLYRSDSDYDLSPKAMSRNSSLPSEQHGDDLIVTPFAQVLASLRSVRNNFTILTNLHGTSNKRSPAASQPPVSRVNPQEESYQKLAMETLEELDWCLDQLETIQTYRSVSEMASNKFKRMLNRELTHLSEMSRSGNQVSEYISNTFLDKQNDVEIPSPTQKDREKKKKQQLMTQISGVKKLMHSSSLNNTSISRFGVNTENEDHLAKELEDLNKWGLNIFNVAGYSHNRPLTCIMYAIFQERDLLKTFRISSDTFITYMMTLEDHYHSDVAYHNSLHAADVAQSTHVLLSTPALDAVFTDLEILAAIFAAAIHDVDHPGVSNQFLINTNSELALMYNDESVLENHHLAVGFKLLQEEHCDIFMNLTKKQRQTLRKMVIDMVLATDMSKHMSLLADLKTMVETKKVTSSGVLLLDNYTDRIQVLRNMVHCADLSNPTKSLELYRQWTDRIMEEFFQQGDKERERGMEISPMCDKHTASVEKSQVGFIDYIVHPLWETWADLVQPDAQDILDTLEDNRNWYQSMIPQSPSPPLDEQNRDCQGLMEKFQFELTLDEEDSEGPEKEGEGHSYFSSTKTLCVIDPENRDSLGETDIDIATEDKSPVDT
(In general: Quantitative high-throughput screening tests each substance at several concentrations.)

For experiment [9], the target named is Cytochrome P450 3A4 (Homo sapiens) (UniProt P08684). Put plainly: qHTS Assay for Activators of Cytochrome P450 3A4 (AID 885; active = well fitted curve in the direction sought with a large enough effect; an effect the other way counts as inactive or inconclusive; note: nearly all actives have a fitted effect of over 65% in size). Particulars: recombinant CYP3A4, Luciferin-PPXE luminescence, 60 min; series mostly up to 11.4 µM. The method in brief:
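Activators are scored by enhanced luminescence from CYP3A4 conversion of luciferin-PPXE (25uM, equal to KM) to luciferin, after 60 min at RT with an NADPH-regenerating system.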

For experiment [10] the target is unchanged. Nature of the experiment: qHTS Assay for Inhibitors and Substrates of Cytochrome P450 3A4 (AID 884; active = well fitted curve in the direction sought with a large enough effect; an effect the other way counts as inactive or inconclusive; note: potency is the fitted concentration of half-maximal effect; nearly all actives have a fitted effect of over 50% in size). Particulars: recombinant CYP3A4, Luciferin-PPXE luminescence; series mostly up to 57.1 µM. An outline of the steps: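 Luminescent readout of luciferin produced by CYP3A4 (20 nM) dealkylation of Luciferin-PPXE, 25 uM (its KM). NADPH-driven reaction ran 60 min at RT after 10 min compound preincubation; data scaled to 57 uM ketoconazole as 100% inhibition.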

In experiment [11] the target is Cytochrome P450 2C19 (Homo sapiens) (UniProt P33261). Put plainly: qHTS Assay for Inhibitors and Substrates of Cytochrome P450 2C19 (AID 899; active = well fitted curve in the direction sought with a large enough effect; an effect the other way counts as inactive or inconclusive; note: nearly all actives have a fitted effect of over 60% in size; note: potency is the fitted concentration of half-maximal effect; for activity, negative = inhibition: % is set by controls: 0 for no effect and ±100 for the full control effect). Particulars: recombinant CYP2C19, luciferin-H EGE luminescence; series mostly up to 11.4 µM. An outline of the steps: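 Human CYP2C19 (5nM) with Luciferin-H EGE at 10uM (its KM) in 50mM KPO4 was preincubated with compound for 10 min at 37C. NADPH regeneration started a 60 min 37C reaction. Luciferin was read by luminescence, normalized to 57uM ketoconazole.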
Sequence of Cytochrome P450 2C19 (Homo sapiens) (P33261 whole entry, looked up): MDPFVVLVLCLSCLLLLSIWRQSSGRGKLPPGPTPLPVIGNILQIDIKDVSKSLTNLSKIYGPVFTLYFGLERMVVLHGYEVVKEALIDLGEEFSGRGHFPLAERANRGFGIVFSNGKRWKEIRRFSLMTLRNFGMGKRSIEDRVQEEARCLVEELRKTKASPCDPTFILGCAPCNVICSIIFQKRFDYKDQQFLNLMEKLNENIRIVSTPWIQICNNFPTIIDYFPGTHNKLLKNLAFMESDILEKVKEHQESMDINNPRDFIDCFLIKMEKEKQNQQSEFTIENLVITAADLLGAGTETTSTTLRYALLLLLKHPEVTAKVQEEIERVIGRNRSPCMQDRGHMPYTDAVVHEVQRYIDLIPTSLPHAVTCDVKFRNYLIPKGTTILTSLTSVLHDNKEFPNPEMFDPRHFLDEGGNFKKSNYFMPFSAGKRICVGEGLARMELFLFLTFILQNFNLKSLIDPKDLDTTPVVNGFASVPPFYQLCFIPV

The target in experiment [12] is Cytochrome P450 2D6 (Homo sapiens) (UniProt P10635). Put plainly: qHTS Assay for Inhibitors and Substrates of Cytochrome P450 2D6 (AID 891; active = well fitted curve in the direction sought with a large enough effect; an effect the other way counts as inactive or inconclusive; note: potency is the fitted concentration of half-maximal effect; nearly all actives have a fitted effect of over 60% in size). Particulars: recombinant CYP2D6, luciferin-ME EGE luminescence; series mostly up to 11.4 µM. An outline of the steps:
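Luminescent read-out of luciferin formed by 5 nM human CYP2D6 demethylating 30 uM Luciferin-ME EGE (Km level) over 60 min at room temperature after NADPH regeneration addition. Data normalized to full inhibition by 1.43 uM quinidine.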

For experiment [13], the target named is Cytochrome P450 2C9 (Homo sapiens) (UniProt P11712). Nature of the experiment: qHTS Assay for Inhibitors and Substrates of Cytochrome P450 2C9 (AID 883; active = well fitted curve in the direction sought with a large enough effect; an effect the other way counts as inactive or inconclusive; note: % is set by controls: 0 for no effect and ±100 for the full control effect; nearly all actives have a fitted effect of over 60% in size). As to conditions: recombinant CYP2C9, luciferin-H luminescence, 60 min; series mostly up to 11.4 µM. An outline of the steps: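 Human CYP2C9 (10nM) hydroxylated Luciferin-H (100uM, at its KM) to luciferin in 25mM KPO4. Compound was preincubated 10 min at 37C, then NADPH regeneration started a 60 min reaction at 37C. Luminescence was read after detection reagent, normalized to 57uM sulphaphenazole.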
Sequence of Cytochrome P450 2C9 (Homo sapiens) (P11712 whole entry, looked up): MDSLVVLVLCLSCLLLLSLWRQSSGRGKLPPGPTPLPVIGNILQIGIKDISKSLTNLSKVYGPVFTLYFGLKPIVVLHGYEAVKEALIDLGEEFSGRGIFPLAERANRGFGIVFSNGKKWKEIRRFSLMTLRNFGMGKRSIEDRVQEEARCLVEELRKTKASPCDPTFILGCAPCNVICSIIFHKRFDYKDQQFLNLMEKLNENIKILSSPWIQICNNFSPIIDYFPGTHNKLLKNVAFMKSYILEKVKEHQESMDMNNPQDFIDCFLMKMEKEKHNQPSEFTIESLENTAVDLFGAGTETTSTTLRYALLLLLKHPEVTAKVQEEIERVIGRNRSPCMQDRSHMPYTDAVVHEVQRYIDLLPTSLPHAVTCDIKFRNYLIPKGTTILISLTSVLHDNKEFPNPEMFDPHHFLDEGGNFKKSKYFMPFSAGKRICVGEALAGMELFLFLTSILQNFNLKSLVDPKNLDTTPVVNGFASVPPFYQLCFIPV

A number with no mark means an inactive call. Records with an inconclusive call do not appear. Calls of active or inactive are those of the source. Unless noted, calls come from the whole dose curve; as a rule, active = well fitted curve in either direction with a large enough effect (not every such curve was filed as active); inconclusive = small, poorly fitted or top-dose-only effect, or another doubt; inactive = flat fitted curve, though single readings scatter.

Sequence of Cytochrome P450 1A2 (Homo sapiens) (P05177 whole entry, looked up): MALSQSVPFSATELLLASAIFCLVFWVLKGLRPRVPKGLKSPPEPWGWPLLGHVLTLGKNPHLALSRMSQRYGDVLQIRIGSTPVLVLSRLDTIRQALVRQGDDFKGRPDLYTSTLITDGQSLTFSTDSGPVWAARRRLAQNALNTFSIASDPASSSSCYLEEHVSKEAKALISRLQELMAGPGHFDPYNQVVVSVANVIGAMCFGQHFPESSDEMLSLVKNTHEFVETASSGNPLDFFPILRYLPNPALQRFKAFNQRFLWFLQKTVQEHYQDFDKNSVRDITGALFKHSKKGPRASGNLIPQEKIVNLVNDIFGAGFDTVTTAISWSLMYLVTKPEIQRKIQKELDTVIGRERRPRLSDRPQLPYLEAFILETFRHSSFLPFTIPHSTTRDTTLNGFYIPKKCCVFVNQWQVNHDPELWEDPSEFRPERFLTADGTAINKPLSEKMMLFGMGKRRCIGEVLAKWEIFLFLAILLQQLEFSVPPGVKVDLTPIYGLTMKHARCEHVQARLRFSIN
Sequence of Cytochrome P450 2D6 (Homo sapiens) (P10635 whole entry, looked up): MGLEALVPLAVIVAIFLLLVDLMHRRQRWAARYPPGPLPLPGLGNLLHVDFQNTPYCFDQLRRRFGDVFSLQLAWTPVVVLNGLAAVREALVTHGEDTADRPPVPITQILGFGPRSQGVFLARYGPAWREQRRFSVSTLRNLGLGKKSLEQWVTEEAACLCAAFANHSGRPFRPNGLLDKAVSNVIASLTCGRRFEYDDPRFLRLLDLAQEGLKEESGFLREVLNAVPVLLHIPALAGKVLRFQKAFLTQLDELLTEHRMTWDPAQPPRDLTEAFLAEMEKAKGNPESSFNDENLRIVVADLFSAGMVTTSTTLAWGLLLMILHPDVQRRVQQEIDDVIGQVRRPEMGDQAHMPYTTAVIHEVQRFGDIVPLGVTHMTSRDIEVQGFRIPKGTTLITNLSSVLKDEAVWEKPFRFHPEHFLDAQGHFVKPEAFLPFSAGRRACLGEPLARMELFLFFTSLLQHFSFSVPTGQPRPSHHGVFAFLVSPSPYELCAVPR
Sequence of Cytochrome P450 3A4 (Homo sapiens) (P08684 whole entry, looked up): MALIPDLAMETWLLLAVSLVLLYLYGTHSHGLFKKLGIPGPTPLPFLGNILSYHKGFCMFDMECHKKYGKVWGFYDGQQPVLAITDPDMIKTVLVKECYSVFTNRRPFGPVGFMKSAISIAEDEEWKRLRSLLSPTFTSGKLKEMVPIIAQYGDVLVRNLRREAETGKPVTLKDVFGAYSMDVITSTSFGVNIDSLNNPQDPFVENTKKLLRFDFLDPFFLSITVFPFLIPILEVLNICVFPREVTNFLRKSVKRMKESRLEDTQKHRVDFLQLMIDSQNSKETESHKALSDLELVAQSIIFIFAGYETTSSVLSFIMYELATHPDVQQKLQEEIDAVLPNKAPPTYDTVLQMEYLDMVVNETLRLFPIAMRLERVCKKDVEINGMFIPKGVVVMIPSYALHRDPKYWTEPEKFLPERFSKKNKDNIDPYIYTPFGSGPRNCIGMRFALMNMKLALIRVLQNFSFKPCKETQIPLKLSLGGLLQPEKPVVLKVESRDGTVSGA

As for `CN1CCN(CC(=O)N2c3ccccc3Sc3cc4ccccc4cc32)CC1`, the Potency in [1] is over 11.4 µM; in [5], over 46 µM; in experiment [6] it was over 9.22 µM. The activity change, negative = inhibition in experiment [2] was 12.2%; in experiment [3] it was -21.6% [at 2.29 µM]. The activity, negative = inhibition in experiment [4] was -5.37%. Further, the Potency result in [7], in experiment [8] and in experiment [9] was “inactive” each time.
With `C[C@@]12C[C@H](O)[C@@H]3[C@H](CCC4=CC(=O)CC[C@]43C)[C@H]1CC[C@@H]2c1csc(N)n1`, the Potency is over 11.4 µM in [1]; 1.73 µM (active) in [5]; over 9.22 µM in experiment [6]; 2.51 µM (active) in experiment [10]; 3.98 µM (active) in experiment [11]. The activity change, negative = inhibition is 4.13% in experiment [2] and -9.8% [at 2.29 µM] in experiment [3]. Also, the activity, negative = inhibition in experiment [4] is -3.43%. Further, the Potency entry in experiment [7], in experiment [8] and in [9] was “inactive” each time.
As for `O=C(c1ccccc1)[C@H](Nc1ccc2ccccc2c1)c1ccccc1`, the Potency was over 11.4 µM in [1]; 0.794 µM (active) in [3]; over 46 µM in experiment [5]; over 9.22 µM in experiment [6]; 3.16 µM (active) in experiment [10]. In experiment [2], the activity change, negative = inhibition is 23.6%. The activity, negative = inhibition in experiment [4] was -0.0129%. For the same compound, the Potency entry in experiment [7], in experiment [8] and in experiment [9] was “inactive” throughout.
As to `Cc1ccc(C(=N)c2ccccc2Cc2cccc3ccccc23)c2ccccc12`, the Potency is over 11.4 µM in [1]; 1 µM (active) in experiment [3]; over 46 µM in experiment [5]; over 9.22 µM in experiment [6]; 3.98 µM (active) in experiment [10]; 1.26 µM (active) in [11]. The activity change, negative = inhibition in experiment [2] is -3.34%. In experiment [4], the activity, negative = inhibition was 13.8%. Moreover, the Potency entry in experiment [7], in experiment [8] and in experiment [9] was “inactive” in each case.
`Cc1ccccc1C(=N)c1ccccc1Cc1cccc2ccccc12`: the Potency in experiment [1] was over 11.4 µM; in experiment [5], over 46 µM; in [6], over 9.22 µM. The results for the activity change, negative = inhibition in [2] and in [3] were 5.2% and -17.7% [at 2.29 µM], respectively. In experiment [4], the activity, negative = inhibition was 9.25%. Besides, the Potency result in [7], in [8] and in experiment [9] was “inactive” throughout.
As to `Cc1ccc2nc(N/N=C\c3cccc(C)n3)cc(C)c2c1`, the Potency is over 11.4 µM in experiment [1]; 0.631 µM (active) in experiment [3]; over 46 µM in experiment [5]; over 9.22 µM in [6]; 3.16 µM (active) in [12]. The activity change, negative = inhibition in [2] is -4.58%. The activity, negative = inhibition in experiment [4] is 7.26%. The Potency entry in experiment [7], in experiment [8] and in experiment [9] was “inactive” in each case.
As for `CN(C)CC(C)(C)CN1c2ccccc2Sc2ccccc21`, the Potency in [1] is over 11.4 µM; in experiment [5], over 46 µM; in experiment [6], over 9.22 µM; in experiment [12], 0.199 µM (active). Further, the activity change, negative = inhibition in experiment [2] was 24%. For the same compound, the Potency entry in experiment [3], in [7], in [8] and in experiment [9] was “inactive” throughout. Besides, the activity, negative = inhibition in experiment [4] is 0.898%.
For `CC(C)(C)NCC[C@@H](O)c1cc(C(F)(F)F)nc2c(C(F)(F)F)cccc12`, the Potency in experiment [1] is over 11.4 µM; in [5] it was over 46 µM; in experiment [6], over 9.22 µM; in experiment [12] it was 0.316 µM (active). The activity change, negative = inhibition was 9.95% in experiment [2] and -9.9% [at 2.29 µM] in [3]. Further, the activity, negative = inhibition in experiment [4] is -4.67%. For the same compound, the Potency entry in [7] and in [8] was “inactive” throughout.
Regarding `c1ccc(/C(=N/Nc2nc3ccccc3s2)c2ccccn2)cc1`, the Potency is over 11.4 µM in experiment [1], 3.16 µM (active) in experiment [3], over 46 µM in experiment [5] and over 9.22 µM in experiment [6]. For the same compound, in experiment [2], the activity change, negative = inhibition was -20.5%. For the same compound, the activity, negative = inhibition in experiment [4] is -1.49%. The Potency entry in [7], in [8] and in experiment [9] was “inactive” throughout.
On to `Clc1ccc2c(c1)N(CCCN1CCCC13CCCCC3)c1ccccc1S2`, for which the Potency in [1] was over 11.4 µM; in [5], over 46 µM; in experiment [6], over 9.22 µM; in experiment [12], 0.0079 µM (active). Further, the activity change, negative = inhibition in experiment [2] was 19%; in experiment [3], -6.2% [at 2.29 µM]. Also, in experiment [4], the activity, negative = inhibition was 11.1%. Besides, the Potency entry in experiment [7] and in experiment [8] was “inactive” throughout.
`CC1(C)N=C(N)N=C(N)N1CCCCc1ccccc1`: the Potency in experiment [1] was over 11.4 µM; in [5], over 46 µM; in experiment [6], over 9.22 µM; in experiment [12], 3.16 µM (active). Further, the activity change, negative = inhibition is 7.1% in experiment [2] and -4.3% [at 2.29 µM] in [3]. For the same compound, the activity, negative = inhibition in experiment [4] was 0.495%. Moreover, the Potency result in experiment [7] and in experiment [8] was “inactive” each time.
In the case of `Cc1ccc(S(=O)(=O)Nc2ccccc2C=O)cc1`, the Potency was over 11.4 µM in experiment [1], over 46 µM in [5], over 9.22 µM in experiment [6] and 5.01 µM (active) in experiment [11]. For the same compound, the activity change, negative = inhibition in experiment [2] was -0.783%. The Potency entry in experiment [3], in [7], in experiment [8] and in [13] was “inactive” each time. In addition, in experiment [4], the activity, negative = inhibition is 24%.
Turning to `Cc1[nH]n(-c2ccc(S(=O)(=O)O)cc2)c(=O)c1N=Nc1ccccc1`, the Potency in experiment [1] was over 11.4 µM; in experiment [5], over 46 µM; in experiment [6] it was over 9.22 µM. Besides, the activity change, negative = inhibition in experiment [2] is -16.3%. In addition, the Potency entry in [3], in experiment [7], in [8] and in experiment [11] was “inactive” in each case. In addition, in [4], the activity, negative = inhibition was -16.2%.
For `O[C@H](CNc1ccccn1)c1ccccc1`, the Potency is over 11.4 µM in [1], over 46 µM in [5], over 9.22 µM in [6] and 1.58 µM (active) in experiment [12]. Also, in [2], the activity change, negative = inhibition is 1.58%. Besides, the Potency entry in experiment [3], in [7] and in experiment [8] was “inactive” each time. The activity, negative = inhibition in experiment [4] is 4.88%.
